Assay outcomes (PubChem BioAssay)
In the library only some 32% were active in any assay of this set; here they are far more common.
CYP2C19 inh: blocks human cytochrome P450 2C19; P33261; CYP2C19 Supersomes, luciferin-H EGE luminescence, 30 min; inhibition, % at 5 µM; actives 21% (n = 96,000);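 active means CYP2C19 inhibition above a set limit at 5 µM in the primary screen, cut at about 50% in these data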;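 further: plate controls were negative control wells for no effect and 2.5 mM tranylcypromine positive control for full effect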
Target sequence (P33261 whole entry, looked up): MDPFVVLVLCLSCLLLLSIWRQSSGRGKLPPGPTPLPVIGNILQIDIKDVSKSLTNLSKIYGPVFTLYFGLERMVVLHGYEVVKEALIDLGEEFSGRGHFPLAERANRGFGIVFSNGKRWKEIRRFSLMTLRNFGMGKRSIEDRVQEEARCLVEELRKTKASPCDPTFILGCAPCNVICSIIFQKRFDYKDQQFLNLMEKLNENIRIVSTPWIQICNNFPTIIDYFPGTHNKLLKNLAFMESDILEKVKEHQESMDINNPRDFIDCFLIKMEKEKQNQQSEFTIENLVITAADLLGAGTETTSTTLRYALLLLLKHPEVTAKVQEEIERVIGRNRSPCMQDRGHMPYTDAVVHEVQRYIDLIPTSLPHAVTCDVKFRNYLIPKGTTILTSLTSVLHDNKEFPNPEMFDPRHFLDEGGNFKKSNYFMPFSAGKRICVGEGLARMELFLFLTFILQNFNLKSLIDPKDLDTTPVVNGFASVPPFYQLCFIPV
PostGolgi yeast: growth inhibition of a yeast mutant, post-Golgi transport screen | post-Golgi transport phenotypic cell assay | inhibition, % at 10 µM | actives 0.9% (n = 98,000) | AID 739;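 further: yeast cells grown in 1536-well plates; yeast grown about 18 h at 30C before absorbance read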
CYP2C9 activ: CYP2C9 (human) activation; P11712; AID 1024; actives 1.4% (n = 96,000); activation factor at 5 µM; recombinant CYP2C9, luciferin-H conversion, luminescence; hits give high values; factor 1 = untreated enzyme, 0 = blocked;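 active means activation factor of 2 or more for CYP2C9 at a 5 µM dose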;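 further: 0 = sulfaphenazole-blocked wells and 1 = vehicle-only wells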
CYP2C9 inh: blocks human cytochrome P450 2C9. P11712. CYP2C9 Supersomes, luciferin-H conversion, luminescence. inhibition, % at 5 µM. actives 20% (n = 96,000). AID 777;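 active means blocking of liver enzyme CYP2C9 beyond about 50% at 5 µM, limit read from the data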
PostGolgi ctrl: inhibits growth of the yeast control strain; efflux-deficient yeast background strain, growth absorbance A615, 16 h; inhibition, % at 10 µM; actives 5% (n = 98,000)
CYP2C19 activ: activators of human cytochrome P450 2C19; P33261; recombinant CYP2C19, luciferin-H EGE luminescence; hits give high values; 0 = fully inhibited enzyme, 1 = untreated enzyme; activation factor at 5 µM; 96,000 tested, under 10 active; AID 1025;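 active means activation factor of at least 2 at 5 µM in the primary screen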;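 further: 0 = wells with 2.5 mM tranylcypromine and 1 = vehicle-only wells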
An asterisk follows results filed as active; / = no result given. Unless noted, no stated cut-off is given here; in the data, active means inhibition above about 30%; inactive means the rest.

SMILES | CYP2C19 inh | PostGolgi yeast | CYP2C9 activ | CYP2C9 inh | PostGolgi ctrl | CYP2C19 activ
Cc1nn(-c2ccc(C(=O)O)cc2)c(N)c1-c1ccccc1 | -0.7 | 4.0 | 1 | 0.4 | 8.7 | 1
Cc1ccc(-n2c(SCC(=O)Nc3cc(C)on3)nc3ccccc3c2=O)cc1 | 2.5 | 13.2 | 1 | 2.9 | -3.9 | 1
O=C(CC(SCc1ccco1)c1ccc(O)cc1)c1cccs1 (centres undefined) | 79.3* | -4.9 | 0 | 97.6* | 17.0 | 0.2
CC(C)C(OC(=O)c1cc2occc2n1C)C(=O)NCc1ccc2c(c1)OCO2 (centres undefined) | 73.7* | 0.9 | 0.1 | 85.3* | 48.4* | 0.3
CCCOc1ccc(C(=O)N2CCCC2)cc1OC | 23.1 | -6.3 | 1.1 | -13.9 | 5.4 | 0.8
Cc1ccc(C2N(C)c3ccccc3-c3nc4ccccc4n32)o1 (centres undefined) | 86.9* | 1.6 | 0.1 | 92.6* | 23.9 | 0.1
c1ccc(-n2nnnc2-n2ccnc2)cc1 | 14.7 | -2.7 | 1 | -1.2 | 15.0 | 0.9
CN1CCN(Cc2c(O)ccc3occ(C(=O)c4ccccc4)c23)CC1 | 98.9* | 4.5 | 0.9 | 8.4 | 1.7 | 0
Cc1cc(Br)ccc1NC(=O)CNC(=O)CSc1n[nH]c(N)n1 | -11.2 | -6.9 | 1 | 2.9 | 13.5 | 1.1
COc1ccc(N(CC(=O)NCCC2=CCCCC2)S(C)(=O)=O)cc1OC | 8.9 | -3.0 | 1.4 | -36.5 | -2.6 | 0.9
CCCCCCn1c(SCC(=O)Nc2cc(C)on2)nc2ccccc2c1=O | 47.2 | -7.8 | 0.3 | 70.8* | 0.1 | 0.5
CCS(=O)(=O)N1CCC(C(=O)NCc2ccccc2OC)CC1 | -6.3 | -1.3 | 1.3 | -34.6 | 0.3 | 1.1
CN(CCCNS(=O)(=O)c1cccc2cccnc12)Cc1ccccc1 | 37.3 | -5.6 | 2.5* | -147.2 | 10.9 | 0.6
CCCCC(=O)Nc1ccc2oc(-c3ccncc3)nc2c1 | 57.7* | -12.2 | 0.4 | 63.3* | -9.6 | 0.4
O=C(Nc1cc(N2CCOCC2)ncn1)Nc1cccc2ccccc12 | 13.0 | -7.0 | 2* | -102.2 | 7.9 | 0.9
O=S(=O)(c1ccc(C2CCCCC2)cc1)N1CCCC1 | -2.0 | -1.9 | 0.8 | 21.8 | 8.2 | 1
N/C(=N\S(=O)(=O)c1cccs1)c1ccccc1 | 92.3* | -7.5 | 1.5 | -47.1 | 10.8 | 0.1
Cc1cccc(C)c1-n1c(SCC(=O)NCc2ccco2)nc2ccccc2c1=O | 44.4 | 4.8 | 0.7 | 32.0 | 7.9 | 0.6
Cc1ccc(S(=O)(=O)Cn2nnnc2C(c2ccccc2)N2CCN(c3ncccn3)CC2)cc1 (centres undefined) | 98.0* | -1.6 | 0.1 | 93.5* | 9.9 | 0
COc1cc2c(cc1O)CCN(C(=O)c1ccco1)C2C (centres undefined) | 65.3* | 3.1 | 0.5 | 46.7 | 4.0 | 0.3
CCN=C(NCC)SC1CC(=O)N(c2ccccc2)C1=O (centres undefined) | 87.8* | -2.9 | 1 | -1.3 | 2.3 | 0.1
O=C(NC1CCCC1)C1CCCN(S(=O)(=O)c2cccc3cccnc23)C1 (centres undefined) | 7.5 | -10.7 | 2.6* | -160.4 | 5.2 | 0.9
CC(C)(C)C(=O)NC(NC(=S)Nc1sc2c(c1C#N)CCCC2)C(Cl)(Cl)Cl (centres undefined) | -11.9 | -3.2 | 0.7 | 29.2 | 14.7 | 1.1
CCc1cccc2c(C(=O)CSc3nnc(-c4ccoc4C)n3C)c[nH]c12 | 65.0* | 7.2 | 0.5 | 52.6* | 0.0 | 0.3
CSc1ccccc1-n1nnnc1SCc1ccccc1 | 87.4* | -11.2 | 0.3 | 65.8* | 20.9 | 0.1
SMILES | CYP2C19 inh | PostGolgi yeast | CYP2C9 activ | CYP2C9 inh | PostGolgi ctrl | CYP2C19 activ
O=C(CSc1cn(CCNC(=O)c2cccs2)c2ccccc12)NCc1ccccc1 | 86.5* | -1.1 | 0 | 97.9* | 1.1 | 0.1
COc1cccc(-n2c(C)nn(C)c2=O)c1 | 15.2 | -16.0 | 1 | -3.2 | 8.8 | 0.8
O=C(NCCN1CCN(c2ccccc2)CC1)c1cccc(Br)c1 | 53.1* | 2.5 | 0.6 | 44.9 | 8.3 | 0.5
CCCOc1cc(CN2CCCCC2)cc(C(C)=O)c1 | -17.1 | -2.0 | 1.2 | -18.1 | 2.3 | 1.2
O=C(N1CCOCC1)N1CCCN(C(=O)N2CCOCC2)CC1 | -0.3 | -0.6 | 1.2 | -18.8 | 9.3 | 1
O=C(O)CC(c1ccc(Cl)cc1)N1C(=O)CCC1=O (centres undefined) | -3.8 | -1.6 | 0.9 | 9.3 | 1.9 | 1
CCc1ccc(NC(=O)c2ccc3ncsc3c2)cc1 | -1.7 | 13.8 | 1.6 | -56.9 | 71.1* | 1
Cn1c(NCCO)nc2c(c1=O)C1(CCCCC1)Cc1ccccc1-2 | -4.6 | 1.2 | 0.7 | 25.6 | 49.7* | 1
COc1ccc(-c2cc(=O)c3ccccc3s2)cc1 | 38.9 | 7.3 | 0.4 | 64.5* | 21.0 | 0.6
COc1ccc(C2SCC(=O)N2c2c(C)n(C)n(-c3ccccc3)c2=O)c(OC)c1 (centres undefined) | 55.3* | 4.4 | 0.9 | 13.8 | 0.1 | 0.4
CCOC(=O)C(=O)/C(=C\N(C)C)c1onc(-c2ccccc2Cl)c1C(=O)OC | 44.1 | 0.6 | 0.3 | 66.6* | 11.6 | 0.6
Cc1c(Cc2ccccc2)c(=O)oc2cc(OCc3nn[nH]n3)ccc12 | -12.6 | 8.8 | 0.6 | 43.8 | -0.6 | 1.1
O=C(NCC1COCCO1)C1CCN(S(=O)(=O)c2ccccc2)CC1 (centres undefined) | 1.2 | -0.2 | 0.8 | 19.7 | 7.8 | 1
CCCCNC(=S)NNC(=O)c1csc2ccccc12 | 62.2* | -13.0 | 1.7 | -70.8 | 7.1 | 0.4
Cc1ccc(N2C(=O)C3C4C=CC(C4)C3C2=O)cc1 (centres undefined) | 46.7 | -1.6 | 0.8 | 18.4 | 1.5 | 0.5
COc1cccc(CNc2ccc(F)c(Cl)c2)c1 | 14.2 | -2.2 | 0.7 | 29.3 | 5.8 | 0.9
COc1ccc(C2C(C(=O)N3CCCCC3)CC(=O)N2c2ccc(OC)cc2)cc1 (centres undefined) | 1.1 | 0.5 | 1.4 | -43.5 | -3.3 | 1
CC(=O)Nc1ccc(C(=O)CS(=O)(=O)c2ccc(C)cc2)cc1 | 41.2 | -5.4 | 0.4 | 59.2* | -0.3 | 0.6
Cc1ccccc1N1CCN(c2ncnc3c2cnn3Cc2ccc(Cl)cc2)CC1 | 41.2 | -3.4 | 0.2 | 76.2* | -1.7 | 0.6
O=C(Oc1ccc([N+](=O)[O-])cc1)c1cc(-c2ccccc2)nc2ccccc12 | 10.4 | 12.7 | 0.9 | 14.6 | 42.4* | 0.9
Cc1snc(S(=O)(=O)Cc2c(Cl)cccc2Cl)c1C#N | 67.3* | -4.9 | 0.7 | 28.7 | 9.8 | 0.3
